According to the supplement of paper PMC11417369:
± gives the standard deviation of the averaged measurements. The full ranking holds about 25,000 sequences; the median of “ln(normalized median fluorescence intensity)” is about 8.9, and the highest 2% start at about 10. The sample as a whole holds a higher share of the highest values than the screen did.

System: PfAP2-LT AP2 domain (GST-tagged)
Test: gcPBM binding intensity (ln(normalized median fluorescence intensity)); higher = stronger DNA binding
Summary of the method: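 Binding intensity is defined as the maximum Masliner-normalised natural-log median intensity across replicate spots for either probe orientation. It was measured on an Agilent 4 × 180k array of primer-extended double-stranded 36-bp intergenic genomic probes and negative controls, to which GST-tagged P. falciparum DNA-binding domains made in E. coli were applied for 1 h in 1× PBS with 1% milk, 0.2 mg/ml BSA, 0.5% salmon testes DNA and 0.03% Triton X-100. Detection was by Alexa488 anti-GST antibody and scanning at 488 nm.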

Row | Sequence | gcPBM binding intensity (ln)
1 | ACATATTATATATGTGTGCACATATATATATATTTA [GTGCAC_site9591] | 9.7 ± 0.33
2 | GATACAAAATGGGGAACACACACATATATATATATA [CACACA_site9278] | 10.1 ± 0.22
3 | CACATATATACACATACACACACACCCATACACCCA [CACACA_site8505] | 10.1 ± 0.25
4 | ATCAAGCACGAACACACACACACACGCACGCCCACA [CACACA_site6308] | 10.3 ± 0.3
5 | AATAAATAAATACATCTCAGTATATAAACAAACAAA [CACACA_negctrl_site1604] | 8.89 ± 0.51
6 | AAAAAAAACAGACACACACACACATATACATACATA [CACACA_site2665] | 10.3 ± 0.17
7 | CACACGCACAGACACACACACACACGGATATAAATA [CACACA_site6301] | 10.2 ± 0.38
8 | TCAAACGGTTAAATATGTACATATATATATATATAT [XGTACX_site2339] | 9.695 ± 0.0071
9 | ATAAATAAAATATGCACACAAATATAGGAAACAACA [CACACA_site2561] | 9.38 ± 0.38
10 | TACACAAGCAGACACACACACATATATATATATATA [CACACA_site1270] | 10.42 ± 0.071
11 | AAAAAAAAAAAAAAATGTACATATATAATATTTATA [XGTACX_site5117] | 8.54 ± 0.57
12 | AATCATGCTCCGGAAAGTACATAAATAAATAAATAA [XGTACX_site1690] | 8.85 ± 0.56
13 | TTATATAAAGAATGTACACACAGAAATGCACCCACA [CACACA_site2282] | 9.39 ± 0.2
14 | AAAGGGGATATATGAACACACAAAAAAAAAATATAT [CACACA_site2896] | 9.13 ± 0.68
15 | TATATATATATGTGCACACCAATTGTATGTAATATA [CACACA_site3889] | 9.32 ± 0.2
16 | ATGGATAATAAGTTTACACACAAAAAAAAAGAAAAA [CACACA_site861] | 9.02 ± 0.57
17 | AAGTAAAATAAGTATACACACATAAATATGTAAATA [CACACA_site6467] | 9.29 ± 0.4
18 | CTTATATGAAGCCTCTTTATTCATAAATAAGAATAA [TGCATGCA_negctrl_site120] | 8.21 ± 0.38
19 | TGGTTACTGTCATTAGTTATTTCTTGTTGACAATTA [CACACA_negctrl_site416] | 8.79 ± 0.41

Row | Sequence | gcPBM binding intensity (ln)
20 | CAGTGCCAAATTAGCACACACATATATACATGAATT [CACACA_site2814] | 9.3 ± 0.38
21 | TGTGTATAAATATACACACACATATAAATATTTTAA [CACACA_site7005] | 9.09 ± 0.35
22 | AGTATACACAGACACACACACACATATATATATATA [CACACA_site8510] | 10.3 ± 0.42
23 | AAATAAAACAAACACACACACACATACACAAAAAAA [CACACA_site3849] | 10.12 ± 0.035
24 | AACAGAATAATACTAAATGAACGATTTCTCTTTATG [GTGCAC_negctrl_site376] | 8.6 ± 0.51
25 | AATATTTTTATATATATACACACTTACATATATATA [CACACA_site3609] | 8.91 ± 0.4
26 | TATATGTTATATTGGACACACACAATAAACATTATG [CACACA_site8480] | 9.21 ± 0.38
27 | TACGAAATCATATGTACACACACATATATATATATA [CACACA_site5216] | 9.8 ± 0.14
28 | ATACATACATACATACGTACATATGTATATATATAT [XGTACX_site8498] | 9.23 ± 0.14
29 | ACCTATTTCAAACACACACACACACTAACAAACATA [CACACA_site8233] | 10 ± 0.13
30 | CATATAAAAATGTGCACACACACACCGATATATATT [CACACA_site4940] | 9.95 ± 0.17
31 | AAAGAAAGAAGACACACACACATATATAAATATCAA [CACACA_site7715] | 9.88 ± 0.23
32 | CGTGGGAGCAGACACACACACACACCCATATATATA [CACACA_site334] | 9.99 ± 0.5
33 | TTTTTTAAGTAATGAAATGATTTTCTTATAGAATAA [GTGCAC_negctrl_site395] | 7.96 ± 0.36
34 | TGTATGTCTTTATTTTGTACACAATATAAAAAATTA [XGTACX_site5441] | 8.51 ± 0.38
35 | TATATATATATATATGCATGTACATATATTTGTTAT [TGCATGCA_site379] | 9.99 ± 0.4
36 | TTTTTAGAAAAGGTTATAAAAAATTAATTGAAAAAA [GTGCAC_negctrl_site289] | 8.05 ± 0.47
37 | AAGAATACACCACGCACACACACTTGAGAAAAAATA [CACACA_site3828] | 9.96 ± 0.47
38 | TACAGATAAAAGTACACACACACACCGATATATATA [CACACA_site4675] | 10.12 ± 0.099

Row | Sequence | gcPBM binding intensity (ln)
39 | AACATACACATATACACACACACATATATACATATA [CACACA_site1093] | 9.89 ± 0.23
40 | AAAAAATATATATCACGTGGTAATATATATATATAT [XGTACX_negctrl_site252] | 9.16 ± 0.14
41 | ATAAATTAACATTAAAGTACATTTTAATAAATATTA [XGTACX_site3647] | 8.31 ± 0.52
42 | TGAAAAAAGAAAAATACACACATATAATATAATATA [CACACA_site2255] | 9.02 ± 0.49
43 | CCTTTTTTATTTACAACACACGTAAAGGTTCAAATA [CACACA_site1741] | 8.68 ± 0.42
44 | CACATACAGACATACACACACATATATATTAATATA [CACACA_site546] | 9.56 ± 0.41
45 | AAAAAAAAAACATACACACACATATAGATTTATATG [CACACA_site6847] | 9.31 ± 0.35
46 | TATGTGCCAAAACACACACACATATATATATATATA [CACACA_site469] | 10.2 ± 0.2
47 | AAAAAAAAAAAAAAAAAAAAAAAAAAATATATATAT [CACACA_negctrl_site271] | 8.74 ± 0.28
48 | TTTGTGCCTATAAATTAACACACAGAAATATATAGA [CACACA_site8175] | 9.06 ± 0.28
49 | TTTGTTGACGGACACACACACATACAGATATATATA [CACACA_site5292] | 9.4 ± 0.27
50 | TTACAAAAAAAAAGGCGCGGATGGGGGCAATAGCAA [CACACA_negctrl_site238] | 9.39 ± 0.45
51 | AAGAACAGAACGTACACACACATATTTATATTTATA [CACACA_site7594] | 9.55 ± 0.3
52 | AAATAACACATATATACACACATATAAATATAATAT [CACACA_site2692] | 9.29 ± 0.34
53 | GTTTGAATGGCGCACTGTACACATATATACATATAG [XGTACX_site8619] | 9.13 ± 0.26
54 | ATATTATATTATATAACACACATTTTTCATAACACT [CACACA_site407] | 8.95 ± 0.34
55 | GATATTATGTGTTTGGTATTTCGATCTTGTCAGGAC [CACACA_negctrl_site426] | 8.93 ± 0.41
56 | TTAATATGAAAACTCTGTACCCAACCTTCTTATGGA [XGTACX_site2126] | 8.62 ± 0.28
57 | CCTCCCATTTTTACACGTACACATTTAAAATAGACT [XGTACX_site5640] | 8.95 ± 0.21
